# Measured values taken from PubChem BioAssay (Tox21).
# Inconclusive results are not listed. The source made the active and inactive calls. Calls follow the shape of the dose curve; as a rule, active = well fitted activation curve with a large enough effect in the repeat runs; inconclusive = weak or mixed curves; inactive = no such curve, though single readings can be large or run the other way.
# Biological target: Nuclear receptor subfamily 1 group I member 2 (Homo sapiens) (UniProt O75469)
# Assay: Human pregnane X receptor (PXR) small molecule agonists, qHTS assay (AID 1346982); also: nearly all actives have a fitted effect of over 35% in size
# Settings: PXR-Luc HepG2, CYP3A4 luciferase reporter, 24 h; series mostly up to 92.4 µM; activation: at the top concentration
# Outline: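 After plating in 5% charcoal-stripped FBS and a 5 hr rest, PXR-Luc HepG2 cells received compounds in DMSO. Following 24 hr at 37 C, ONE-Glo was added and light output read.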
# % is scaled to controls: 0 for no effect and ±100 for the full control effect; potency is read from the fitted curve at half-maximal effect.
# Nuclear receptor subfamily 1 group I member 2 (Homo sapiens), sequence (O75469 whole entry, looked up): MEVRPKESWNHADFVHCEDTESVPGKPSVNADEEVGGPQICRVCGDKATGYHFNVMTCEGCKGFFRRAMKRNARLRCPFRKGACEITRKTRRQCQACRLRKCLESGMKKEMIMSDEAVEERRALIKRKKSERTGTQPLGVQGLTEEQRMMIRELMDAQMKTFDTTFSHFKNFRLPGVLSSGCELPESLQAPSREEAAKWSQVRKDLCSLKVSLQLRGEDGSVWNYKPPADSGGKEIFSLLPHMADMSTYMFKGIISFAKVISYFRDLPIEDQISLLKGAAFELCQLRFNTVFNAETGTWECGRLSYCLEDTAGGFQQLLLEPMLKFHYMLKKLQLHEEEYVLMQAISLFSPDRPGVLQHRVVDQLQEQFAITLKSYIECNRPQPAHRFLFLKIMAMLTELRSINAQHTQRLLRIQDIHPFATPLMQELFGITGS
SMILES,activation,Potency
NC1CCC(CC2CCC(N)CC2)CC1 (stereo unspecified),-8.88% (inactive),–
O=S(=O)(O)F,–,53.8 µM (active)
O=S1(=O)OCC2C(CO1)C1(Cl)C(Cl)=C(Cl)C2(Cl)C1(Cl)Cl (stereo unspecified),–,21.7 µM (active)
C#CCO,-1.84% (inactive),–
C=CCOC(=O)c1ccccc1N,2.96% (inactive),–
CN/C(=N\[N+](=O)[O-])NCc1cnc(Cl)s1,3.39% (inactive),–
CC(C)NCC(O)c1ccccc1Cl (stereo unspecified),-6.6% [at 42.5 µM] (inactive),–
CC(C)[C@@H](Nc1ccc(C(F)(F)F)cc1Cl)C(=O)OC(C#N)c1cccc(Oc2ccccc2)c1 (stereo partly specified),–,7.42 µM (active)
CC(=O)[O][Pb]([c]1ccccc1)([c]1ccccc1)[c]1ccccc1,-57.6% (inactive),–
Cc1nn(-c2cc(NS(C)(=O)=O)c(Cl)cc2Cl)c(=O)n1C(F)F,6.86% (inactive),–
CCNS(=O)(=O)C(F)(F)C(F)(F)C(F)(F)C(F)(F)C(F)(F)C(F)(F)C(F)(F)C(F)(F)F,3.98% (inactive),–
CCOP(=S)(OCC)Oc1cc(C)nc(N(CC)CC)n1,–,17.2 µM (active)
O=P(Cl)(Cl)Cl,17.8% (inactive),–
CCCCN(CCCC)C(=S)[S-].CCCCN(CCCC)C(=S)[S-].[Ni+2],-9.94% [at 42.5 µM] (inactive),–
CCOP(=O)(OCC)Oc1cc(C)nc(C(C)C)n1,5.71% (inactive),–
O=Cc1ccccc1,0.783% (inactive),–
O=[N+]([O-])C(Br)Br,3.15% (inactive),–
O=NN(CCO)CCO,6.9% (inactive),–
Clc1c(Cl)c(Cl)c(Cl)c(Cl)c1Cl,-14.4% [at 8.39 µM] (inactive),–
COc1ccc(Cc2nccc3cc(OC)c(OC)cc23)cc1OC,–,16.8 µM (active)
O=C(NC(=O)c1c(F)cccc1F)Nc1ccc(Oc2ccc(C(F)(F)F)cc2Cl)cc1F,–,19.3 µM (active)
